An excerpt weighted towards active compounds, which were near 7.5% of everything screened.
Rab9 prom act – qHTS Assay for Rab9 Promoter Activators. Huh7 Rab9 promoter-luciferase reporter, luminescence, 24 h. Potency, µM (top dose mostly 9.22 µM), for inactives: top-dose activation, negative = inhibition, most hits filed as activators. 320,000 tested, 2.8% active; also: % of control where 0% means no effect; nearly all actives have a fitted effect of over 60% in size
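Huh7 cells stably carrying Rab9 promoter–luciferase reporter, plated 1500 cells/well, compound added after 2 h and incubated 24 h at 37 °C; luciferase luminescence then read after 10 min with detection reagent.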
ELG1 genotox – qHTS screen for small molecules that induce genotoxicity in human embryonic kidney (HEK293T) cells expressing luciferase-tagged ELG1; HEK293T ELG1-luciferase reporter, luminescence, 16 h; 330,000 tested, 1.3% active; AID 504466, 2011; Potency, µM (titrated, usually from 46 µM), for the others: at the top dose activity change, positive = activation, usual class: activators; also: % of control where 0% means no effect; nearly all actives have a fitted effect of over 60% in size
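Genotoxic stress is detected as increased luminescence from luciferase-tagged ELG1 in HEK293T cells, measured with ONE-Glo after a 16 hr treatment at 37 °C.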
SMN2 splice enh – qHTS Assay for Enhancers of SMN2 Splice Variant Expression. HEK293 SMN2-luciferase splicing reporter, luminescence, 30-36 h. Potency, µM (series often up to 46.1 µM), inactives show at the top dose activity change, positive = activation, actives largely listed as activators. 210,000 tested, 2.8% active. AID 1458, 2008; also: % of control where 0% means no effect; nearly all actives have a fitted effect of over 55% in size
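qHTS luciferase splicing reporter: luminescence rises when SMN2 exon 7 is included in transfected HEK293 cells. Compound exposure lasted 30-36 h at 37C, with 4.5 mM final sodium butyrate as control, followed by a ONE-Glo read.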
NPC1 promoter act – qHTS Assay for NPC1 Promoter Activators; Huh7 NPC1 promoter luciferase reporter, 24 h; Potency, µM (top dose mostly 9.22 µM), for the others: top-dose activation, actives largely listed as activators; 320,000 tested, 2.4% active; AID 485313, 2010; also: % of control where 0% means no effect; nearly all actives have a fitted effect of over 60% in size
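In 1536-well qHTS, Huh7 cells harboring an NPC1 promoter–luciferase construct received compound for 24 h; activation was quantified by luminescence following luciferase reagent addition.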
FLuc modulator – qHTS profiling assay for firefly luciferase inhibitor/activator using purifed enzyme and Km concentrations of substrates (counterscreen for miR-21 project); purified FLuc, Km substrates, luminescence inhibition; Potency, µM (doses to about 57.5 µM), without a hit: at the top dose activity change, negative = inhibition, usual class: inhibitors; 360,000 tested, 6.9% active;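 also: plate controls were vehicle for no effect and reference inhibitor for full effect; nearly all actives have a fitted effect of over 55% in size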
Target sequence (P08659 whole entry, looked up): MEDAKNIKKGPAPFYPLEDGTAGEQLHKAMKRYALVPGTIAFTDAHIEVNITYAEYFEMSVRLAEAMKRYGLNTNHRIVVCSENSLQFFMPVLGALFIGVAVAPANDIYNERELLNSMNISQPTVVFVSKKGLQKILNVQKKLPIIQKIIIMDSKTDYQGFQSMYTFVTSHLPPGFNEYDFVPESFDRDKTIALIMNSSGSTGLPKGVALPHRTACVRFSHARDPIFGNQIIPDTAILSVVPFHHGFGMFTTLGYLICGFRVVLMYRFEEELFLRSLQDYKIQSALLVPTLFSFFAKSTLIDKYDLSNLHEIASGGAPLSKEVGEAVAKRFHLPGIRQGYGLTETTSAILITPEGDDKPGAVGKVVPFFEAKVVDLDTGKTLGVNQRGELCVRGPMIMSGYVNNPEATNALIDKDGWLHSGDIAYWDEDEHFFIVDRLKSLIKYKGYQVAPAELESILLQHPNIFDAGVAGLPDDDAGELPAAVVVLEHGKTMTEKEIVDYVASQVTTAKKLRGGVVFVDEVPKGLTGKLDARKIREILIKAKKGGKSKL
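Biochemical qHTS of compounds, final roughly 60 µM downward over six points, against 10 nM purified firefly luciferase using Km concentrations of substrates (10 uM D-luciferin, 10 uM ATP) in Tris acetate pH 7.5 buffer; luminescence output.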
The depositor's hits bear a star; ? = inconclusive; . = not tested or not shown; [ ] = remark or other dose. Calls follow the shape of the dose curve; as a rule, active = well fitted curve in the direction sought with a large enough effect; inconclusive = small, poorly fitted or top-dose-only effect, or another doubt; inactive = no such curve, though single readings can be large; an effect the other way counts as inactive or inconclusive. Potency is read from the fitted curve at half-maximal effect.

SMILES	Rab9 prom act	ELG1 genotox	SMN2 splice enh	NPC1 promoter act	FLuc modulator
Cc1ccc(CNC(=O)C(=O)NCC2CCCN2S(=O)(=O)c2cccs2)cc1 (configuration not stated)	-3.0%	11.5%	.	1.6%	-2.7%
COc1cccc(/C=C/c2[nH]c(=O)[nH]c(=O)c2[N+](=O)[O-])c1O	5.8%	0.2%	.	1.0%	16.9µM*
CCN1C(=O)[C@H]2[C@@H](c3ccc(-c4cccc(Cl)c4)cc3)N[C@@](C)(C(=O)OC)[C@H]2C1=O	-6.0%	-7.4%	.	3.5%	-9.1%
CCCSc1ccc([C@@H]2[C@H]3C(=O)N(CC)C(=O)[C@H]3[C@]3(C(=O)OC)CCCCN23)cc1	-0.8%	-8.0%	.	-5.2%	-3.9%
COc1ccc(-c2nc3c4ccccc4ccn3c2C=O)cc1	7.2%	3.2%	-3.5%	-3.2%	-11.3%
O=C(CN1C(=O)NC2(CCCCC2)C1=O)N1CCN(S(=O)(=O)c2ccc(F)c(F)c2F)CC1	-1.5%	2.7%	.	3.2%	-1.3%
N#CCCN(C(=O)COC(=O)Cc1c[nH]c2ccccc12)c1ccccc1	-7.1%	6.4%	.	1.6%	-0.3%
COc1cc(C2C(=O)N(C3CCCCCC3)CC(=O)N2CCC2=CCCCC2)ccc1OC(C)C (configuration not stated)	.	.	.	.	-3.4%
Cc1ccc2c(c1)-c1nc3ccccc3cc1C2=NC1CCCCC1	3.55µM*	?	6.31µM*	?	10.7µM*
COc1ccc(OC)c(/C=N/NC(=O)c2cnccn2)c1	-5.9%	-0.2%	.	1.5%	-0.5%
Cc1ccc(-c2nnn(CC(=O)N(CCCO)C(C(=O)NC3CCCC3)c3ccc(F)cc3)n2)o1 (configuration not stated)	17.3%	2.5%	.	-1.4%	1.5%
CC(=O)c1c(C)[nH]c(C(=O)NCCc2cccc(C)c2)c1C	?	5.7%	11.2%	?	16.9µM*
COc1ccccc1NC(=O)c1ccc2c(c1)OCO2	3.98µM*	10.3µM*	.	2.51µM*	15.1µM*
C=CCNC(=S)NC(=O)c1oc2ccccc2c1C	3.98µM*	?	?	?	9.53µM*
N#CCCCC#Cc1ccc2c(c1)COc1c3ccccc3nn1-2	0.1µM*	?	.	0.708µM*	0.19µM*
Cc1nc(-c2coc3cc(OCC(=O)O)ccc3c2=O)cs1	-10.0%	-9.0%	-6.2%	-4.9%	1.9µM*
COC(=O)c1ccc(/C=C/C(=O)c2ccc(OC)cc2)cc1	9.4%	1.8%	-15.0%	?	10.7µM*
Oc1cccc(/C=N/N=C/c2cccc(O)c2O)c1O	-32.6%	?	.	-23.4%	1.69µM*
O=C(CSc1nnc2ccccn12)c1ccc2c(c1)OCCO2	1µM*	2.91µM*	11.2µM*	1.12µM*	4.78µM*
COc1ccccc1NC(=O)CSc1nnc(-c2ccccc2)o1	?	18.4µM*	14.1µM*	?	-3.9%
O=C(CNC(=O)c1ccccc1F)NCCc1ccc(Cl)cc1Cl	-1.0%	-0.1%	.	-5.3%	0.6%
COc1ccc(C(=O)NC(=S)Nc2ccc(CN3CCOCC3)cc2)cc1Br	-8.7%	-9.6%	.	2.0%	-5.2%
COC(=O)c1ccc(NC(=O)CN2C(=O)c3cccc4cccc2c34)cc1	.	.	5.9%	.	2.2%
COc1ccc(C2=NN(S(C)(=O)=O)C(c3cccs3)C2)cc1OC (configuration not stated)	?	15.8%	.	?	16.9µM*
CCOc1ccc(-c2cc(C(=O)NCCCN3CCN(CC)CC3)c3ccccc3n2)cc1	16.8%	9.1%	6.6%	14.8%	8.49µM*
SMILES	Rab9 prom act	ELG1 genotox	SMN2 splice enh	NPC1 promoter act	FLuc modulator
O=C(O)CNC(=O)/C(=C\c1cccc([N+](=O)[O-])c1)NC(=O)c1ccco1	-4.5%	4.7%	.	0.2%	-8.6%
CC12CCC(=O)N1C(C(=O)NNC(=O)c1ccccc1)CS2 (configuration not stated)	-8.3%	0.0%	.	-0.5%	0.2%
COc1ccccc1NC(=O)COC(=O)C12CC3CC(CC(Br)(C3)C1)C2	.	0.9%	.	.	.
CCN(CC)C(=O)COc1ccc2c3c(c(=O)oc2c1C)CCCC3	-3.5%	0.4%	.	0.2%	-2.1%
CC(=O)Nc1sc(C)c(C)c1C(=O)OCC(=O)N(CCC#N)c1cc(C)cc(C)c1	-5.2%	-0.2%	.	-7.5%	6.0%
Cc1ccccc1CCNC(=O)c1cc2ccccn2n1	.	.	.	.	10.7µM*
O=C(CSc1ncnc2c1oc1ccccc12)c1cccs1	3.98µM*	?	23.9%	2.82µM*	?
C=CCN(CC=C)C(=O)Nc1cc(OC)ccc1OC	0.6%	-0.9%	.	0.0%	-14.4%
O=c1c2ccccc2ncn1CCCOc1ccccc1[N+](=O)[O-]	3.55µM*	?	.	3.98µM*	15.1µM*
CCCCC(=O)Nc1ccc(NC(=O)c2ccc3c(c2)OCO3)cc1OC	-0.2%	12.5%	29.0%	15.1%	10.7µM*
COc1cc(C=C(c2nc3ccccc3s2)c2nc3ccccc3s2)cc(OC)c1O	-4.5%	-1.9%	-16.0%	2.1%	15.1µM*
CCN=C1NN=C(c2c[nH]c3ccccc23)CS1	1.12µM*	?	.	3.55µM*	6.01µM*
Cc1cc(=O)n2[nH]c(-c3cccnc3)nc2n1	1.2%	1.0%	-24.3%	-3.9%	16.9µM*
Cc1ccc(C(=O)Nc2ccc(Oc3ccc(C(=O)O)c(C(=O)O)c3)cc2)cc1C	-9.3%	1.5%	-0.2%	-1.4%	6.01µM*
CC(C)(C)n1cnc2cc(NC(=O)c3ccco3)ccc21	0.708µM*	?	.	0.282µM*	9.53µM*
O=C1/C(=C/c2ccccc2)CCC1C1CCCC1 (configuration not stated)	25.5%	?	2.8%	19.8%	1.2µM*
COC(=O)[C@@H](NC(=O)N1CCC(Cc2ccccc2)CC1)C(C)C	-0.8%	-3.0%	.	-2.5%	-3.2%
CCOCCn1cnc2sc(C(=O)Nc3nc(C)c(C(=O)OCC)s3)c(C)c2c1=O	1.9%	12.0%	-11.6%	-9.1%	2.39µM*
CCOc1cc(CNC2CCCC2)ccc1OCc1ccccc1Cl	-6.7%	-4.4%	-41.8%	0.4%	0.5%
CCC(=O)NCCc1nc2cc(NC(=O)c3ccc(Cl)cc3)ccc2n1C	0.631µM*	?	.	1.78µM*	10.7µM*
Cc1cc(C(=O)CSc2ncnc3ccccc23)c(C)n1C1CC1	-6.2%	0.1%	.	15.5%	?
CN(C(=O)Nc1cnc2ccccc2c1)c1ccccc1	2.82µM*	?	?	?	?
CC(C)c1ccc(C(=O)N/N=C/c2cccc(Cl)c2Cl)cc1	?	0.0%	4.8%	?	8.49µM*
O=C1c2ccccc2C(=O)N1CCCc1c[nH]c2ccccc12	18.1%	-2.3%	-0.3%	2.9%	-17.7%
COc1ccc(N2Cc3cccc(C(=O)Nc4ccc(C)cc4)c3C2=O)cc1	.	.	5.7%	.	-12.2%
Cn1c(=O)c2sccc2n2c(CCCC(=O)NC3CCN(Cc4ccccc4)CC3)nnc12	0.0%	-5.7%	.	-2.7%	1.2%
CC1Sc2ccc(C(=O)Nc3cc(S(C)(=O)=O)ccc3Cl)cc2NC1=O (configuration not stated)	-0.9%	?	.	-4.7%	-15.6%
Cc1[nH]n(-c2cccc3ccccc23)c(=O)c1/C=N/c1sc2c(c1C#N)CCC2	-0.1%	-6.0%	-8.3%	?	-3.5%

Screening data as filed in PubChem.
